This note sets out measurements from PubChem BioAssay AID652099 (National Center for Advancing Translational Sciences (NCATS), 2013).

Active and inactive are the calls of the source.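 Rule for the calls: active = Gaucher patient macrophages show a phagocytic index close to or matching that of healthy macrophages; inactive = the rest.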

This test in a line: Extended Characterization of Activators of N370S glucocerebrosidase as a Potential Chaperone Treatment of Gaucher Disease: Phagocytosis Index. The note with it: Gaucher iPSC macrophages, phagocytosis of fluorescent E. coli particles. The source says:
Glucocerebrosidase (GCase) catalyzes the hydrolysis of beta-glucocerebroside (GC) to glucose and ceramide in lysosomes. Mutations in the glucocerebrosidase gene result in Gaucher disease, an autosomal recessive lysosomal storage disorder. Many of the mutations encountered in patients with Gaucher disease are missense alterations that may cause misfolding, decreased stability and/or mistrafficking of this lysosomal protein. […] These inhibitors include iminosugar analogs and other inhibitors that were discovered as part of previous work. However, the enhancement of enzyme activity by the chaperone action of an enzyme inhibitor must be balanced against the direct inhibition of the enzyme. […] In this extended characterization of our probe, we have further characterized the activity of probes in relevant models of Gaucher disease. This assay examine phagocytosis in patient-derived macrophages following compound incubation. NIH Chemical Genomics Center [NCGC] NIH Molecular Libraries Probe Production Centers Network [MLPCN] MLPCN Grant: MH086442 Assay Submitter (PI): Ellen Sidransky, NHGRI
HMacs and iMacs, plated in black 96-well clear bottom plates, were treated, washed and incubated for 2 hrs with 100 µl of fluorescein-labeled E. coli BioParticles (Vybrant Phagocytosis Assay, Invitrogen).
Turning to `C#Cc1ccc(NC(=O)c2cnn3c(C)cc(C)nc23)cc1`, the outcome is “active; similar to control”.
